# Screening results as filed in PubChem.
# Only some compounds are listed: those with a hit (about 4.1% of all), similar ones and a draw of the others.
# DAX1 inh-1: inhibitors of DAX1 repression of SF-1 activated StAR promoter | HEK293T StAR-luciferase reporter, SF-1/DAX-1 repression relief | inhibition, % at 6.8 µM | 370,000 compounds, 1.1% hits;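 active = inhibition above the mean over all tested compounds plus 3 SD, cut at about 3.6% in these data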;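 note: 0% = DAX-1 cells with DMSO and 100% = cells lacking DAX-1 with DMSO; higher inhibition means more luminescence from relief of DAX-1 repression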
# hgDAF-12 ag: agonists of H. glycines DAF-12 nuclear receptor; HEK293 GAL4-hgDAF12 UAS-luciferase reporter, agonist luminescence; normalized to butyrate control; AID 687014; 370,000 compounds, 1.8% hits; activation, % at 6.8 µM;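 active = activation above a cutoff set at the mean of all screened compounds plus 3 SD, cut at about 10% in these data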;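 note: 0% = DMSO wells and 100% = sodium butyrate wells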
# ssDAF12 agonist: S. stercoralis DAF-12 activation, primary screen | 370,000 compounds, 1% hits | AID 652126 | activation, % at 6.8 µM | HEK293 ssDAF-12/GRIP1 lit1-tk-luc reporter, luminescence; % of 3 µM dafachronic acid response;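 active = activation above the mean over all tested compounds plus 3 SD, cut at about 0.9% in these data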;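 note: 0% = DMSO-only wells and 100% = 3 µM delta7-dafachronic acid wells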
# hcDAF-12 act: activates DAF-12 receptor from parasite H. contortus; activation, % at 6.8 µM; AID 652067; 370,000 compounds, 1.4% hits; HEK293 hcDAF-12 lit1-tk-luc reporter, luminescence; 0% DMSO, 100% Δ7-dafachronic acid;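 active = activation above the mean of all tested compounds plus 3 SD, cut at about 5.5% in these data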;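 note: 100% = response to 3 µM Δ7-dafachronic acid high control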
# DAX1 inh-2: inhibitors of human orphan nuclear receptor DAX1 (NR0B1); P51843; HEK293 Gal4-DAX1 luciferase reporter, luminescence; inhibition, % at 6.75 µM; 340,000 compounds, 0.99% hits; AID 504766;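 active = inhibition above the mean over all tested compounds plus 3 SD, cut at about 4.2% in these data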;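 note: 0% = DAX1-transfected cells with DMSO and 100% = empty-vector control cells with DMSO; inhibition shows as a rise in luminescence from relieved DAX1 repression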
# LXRb hcDAF ctr: LXR-beta agonism as hcDAF-12 counter-screen; shares compounds with hcDAF-12 act; HEK293 Gal4-LXR tk-luc reporter, luminescence, 24 h; normalized: DMSO 0%, positive control 100%; activation, % at 6.8 µM; 3,400 tested, under 10 active; AID 743027;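 active = mean percent activation of the reporter above a cutoff set as the average over tested compounds plus their standard deviation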
# Target sequence (P55055 whole entry, looked up, the tested form may be a part): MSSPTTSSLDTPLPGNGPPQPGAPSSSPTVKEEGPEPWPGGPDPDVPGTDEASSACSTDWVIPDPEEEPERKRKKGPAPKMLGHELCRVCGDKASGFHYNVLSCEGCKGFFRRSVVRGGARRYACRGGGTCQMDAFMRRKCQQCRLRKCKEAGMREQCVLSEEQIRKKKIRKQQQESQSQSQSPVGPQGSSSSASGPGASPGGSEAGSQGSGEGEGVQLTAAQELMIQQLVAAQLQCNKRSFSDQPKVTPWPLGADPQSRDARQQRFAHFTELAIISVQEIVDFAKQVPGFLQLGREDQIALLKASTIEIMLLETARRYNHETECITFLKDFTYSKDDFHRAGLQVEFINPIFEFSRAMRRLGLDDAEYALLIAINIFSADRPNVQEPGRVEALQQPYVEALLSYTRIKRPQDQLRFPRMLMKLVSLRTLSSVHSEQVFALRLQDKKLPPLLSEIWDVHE
# hcDAF12 conf: confirmation of H. contortus DAF-12 agonists. shares compounds with hcDAF-12 act. HEK293 hcDAF-12 lit1-tk-luc reporter, luminescence; % of Δ7-dafachronic acid response. activation, % at 6.8 µM. 3,400 compounds, 61% hits. AID 743032;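 active = mean activation across triplicate tests above the threshold derived from the earlier primary screen, cut at about 5.5% in these data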;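 note: 0% = DMSO only wells and 100% = 3 µM Δ7-dafachronic acid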
# hgDAF12 conf: confirmation of H. glycines DAF-12 agonists; 3,300 compounds, 80% hits; HEK293 GAL4-hgDAF12 luciferase reporter, agonist mode; percent of butyrate response; activation, % at 6.8 µM; AID 743050; shares compounds with hgDAF-12 ag;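 active = mean activation over triplicate wells above the hit cutoff derived from the earlier primary screen, cut at about 11% in these data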;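 note: 0% = DMSO low control and 100% = 2 mM sodium butyrate high control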
# LXRb DAF12 ctr: activates human LXR-beta, counter-screen for DAF-12 agonists; 3,300 tested, under 10 active; activation, % at 6.8 µM; shares compounds with hgDAF-12 ag; HEK293 Gal4-LXR luciferase reporter, 24 h;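 active = mean activation of the triplicate above a set limit carried over from the primary screen, none filed active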
# Active calls of the source: *; . = not tested or not shown.
SMILES,DAX1 inh-1,hgDAF-12 ag,ssDAF12 agonist,hcDAF-12 act,DAX1 inh-2,LXRb hcDAF ctr,hcDAF12 conf,hgDAF12 conf,LXRb DAF12 ctr
Fc1c(F)c(F)c(CSc2nc3ccccc3[nH]2)c(F)c1F,0,2,-1,-2,-1,.,.,.,.
c1csc(C2=NNC(=NC3CCCCC3)SC2)c1,3,17*,1.5*,10*,.,1,6,16*,1
CC(=O)Nc1cccc(/C(C)=N/NC(=O)c2cccs2)c1,2,18*,0,6.7*,4,0,1,1,0
COc1ccc(S(=O)(=O)N2CCOCC2)cc1NS(=O)(=O)c1ccc(F)c(F)c1,0,-2,-1,0,0,.,.,.,.
O=C(/C=C\c1ccccc1)Nc1nccs1,3,20*,0,8.4*,1,2,5,20*,1
Cc1ccc(NC(=O)C(c2ccccc2)N2CCN(C(=O)c3ccco3)CC2)cc1Cl (centres undefined),3,2,-1,-1,0,.,.,.,.
O=S(=O)(CC=CCS(=O)(=O)c1ccccc1)c1ccccc1,0,-1,-1,-1,0,.,.,.,.
O=S(=O)(Cc1ccccc1)N(O)c1ccccc1,0,1,-1,3,1,.,.,.,.
Cc1cccc(NC(=O)Nc2ccccc2C(=O)N2CCCC2)c1,0,-1,0,-1,.,.,.,.,.
Cc1ccc(-c2nc3ccccc3[nH]2)s1,3.8*,20*,1.9*,7.9*,1,2,8.2*,19*,1
COc1ccc(C(=O)n2cnc3ccccc32)cc1Br,1,-1,1,-1,1,.,.,.,.
C/C(=N/NC(=O)c1cccs1)c1c(C)[nH]n(-c2nc3ccccc3s2)c1=O,4.0*,17*,0,7.7*,-3,1,5,9,0
Cc1sc(=NC(=O)c2ccco2)n(C)c1-c1ccc(F)cc1,2,10,0,5,0,.,.,.,.
O=[N+]([O-])c1ccc(CSc2nc3ccccc3[nH]2)cc1,1,7,0,5,0,.,.,.,.
c1ccc(CNC2CCC23CCC(c2ccccc2)CC3)cc1 (centres undefined),0,0,-2,-2,.,.,.,.,.
CN(C)c1ccc(/C=C/c2nc3ccccc3c(=O)[nH]2)cc1,3,19*,1,6.6*,3,2,8.1*,5,1
O=C(NC1=NCCS1)c1ccc(Cl)c(Cl)c1,3,20*,1,9.2*,5.4*,1,7.5*,18*,1
COc1ccc(C(CNC(=O)c2cccc(NS(=O)(=O)c3ccccc3)c2)N(C)C)cc1 (centres undefined),4,3,0,1,1,.,.,.,.
CCn1ccc(C(=O)Nc2ccc(N(C)C(C)=O)cc2)n1,0,1,-1,0,3,.,.,.,.
Oc1cccc2ccc(/C=C/c3cccs3)nc12,2,20*,2.3*,17*,4,1,12*,20*,1
O=C(/C=C/Nc1ccccc1)c1ccc(Cl)cc1Cl,3,15*,1.1*,8.0*,4,1,5,26*,1
Cc1csc(NC(=O)c2ccc3nc[nH]c3c2)n1,2,20*,0,9.8*,1,1,5,20*,1
COC(=O)C[C@@H]1CC[C@H]2[C@@H](COc3ccc(NS(=O)(=O)c4ccccc4F)cc3C(=O)N2C)O1,0,-1,-1,0,.,.,.,.,.
COc1ccc(S(=O)(=O)N(C)C[C@H]2Oc3ccc(NS(=O)(=O)c4cccs4)cc3C(=O)N([C@H](C)CO)C[C@@H]2C)cc1,0,0,-1,0,0,.,.,.,.
Cc1ccc(C)c(S(=O)(=O)N2CCN(C(=O)[C@@H](NC(=O)c3ccc(F)cc3)C(C)C)CC2)c1,1,-5,-1,-1,1,.,.,.,.
SMILES,DAX1 inh-1,hgDAF-12 ag,ssDAF12 agonist,hcDAF-12 act,DAX1 inh-2,LXRb hcDAF ctr,hcDAF12 conf,hgDAF12 conf,LXRb DAF12 ctr
c1ccc2c(-c3csc(-c4ccncc4)n3)c[nH]c2c1,1,28*,1.6*,13*,-1,1,14*,15*,0
COc1ccc(-c2cc(C(=O)NCc3cn(C)nc3C)c3ccccc3n2)cc1OC,-1,1,-1,-1,0,.,.,.,.
Cn1c(N/N=C/c2cc3ccccc3nc2Cl)nc2ccccc21,3,15*,1.4*,12*,-2,2,11*,17*,1
O=C1N(CCCO)CCC12CCCCC2,0,0,-1,0,.,.,.,.,.
Cn1c(O)c(N=NC(=O)c2ccccc2O)c2ccccc21,3,22*,1.6*,11*,1,1,13*,17*,1
Cc1csc(NC(=O)c2cnc3ccccc3n2)n1,2,16*,2.1*,15*,-1,1,14*,18*,1
O=C(Nc1cc(-c2ccccc2)nn1C1CCCCC1)c1ccc(Cl)cc1,0,-1,-1,1,1,.,.,.,.
CCOC(=O)[C@@]12CN(C(=O)OC(C)(C)C)CC=C1N(Cc1ccc(OC)cc1)C(=O)[C@H]2CC(=O)NCCc1ccccc1OC,0,1,-2,-2,.,.,.,.,.
Cc1ccc(Cc2c(-c3cccc(Cl)c3)nc3c4ccccc4ccn23)cc1,1,4,0,4,.,.,.,.,.
CCn1c(SCC(=O)Nc2ccccc2-c2ccccc2)nnc1-c1ccc(Cl)cc1,0,0,-1,-2,.,.,.,.,.
O=C(O)C(=O)/C(=C\c1ccsc1)c1ccc2ccccc2n1,3,16*,3.2*,23*,2,1,14*,20*,1
N/C(=N\OC(=O)c1ccc(Cl)cc1)c1[nH]ncc1Br,3,19*,1,12*,3,2,7.3*,21*,1
Cc1ccc(Nc2n[nH]c(=S)s2)cc1,1,6,0,2,2,.,.,.,.
Cc1ccc(-c2csc(Nc3ccccn3)n2)cc1,2,16*,2.2*,8.2*,-3,2,9.9*,19*,1
C=CCn1c(C)cc(C(=O)CN2NS(=O)(=O)c3ccccc3C2=O)c1C,3,15*,1.8*,8.8*,5.4*,0,5.8*,5,0
Brc1c(-c2ccccc2)nc2n1Cc1ccccc1-2,2,16*,1.8*,11*,4,1,11*,18*,1
